# Test results as given in ChEMBL document CHEMBL3433997, “St. Jude Leishmania screening dataset” (2016).
# Tests used:
# Assay type in all cases: functional
# [1] = molecular target: Solute carrier family 2, facilitated glucose transporter member 1 (Homo sapiens) (UniProt P11166); experiment: ST_JUDE_LEISH: Cytotoxicity at 2uM final concentration against transgenic Leishmania Mexicana promastigotes LmGLUT1 that are glucose transport deficient and complemented with the human glucose transporter GLUT1. Activity is measured by DNA content using SYBR green in vitro
# Solute carrier family 2, facilitated glucose transporter member 1 (Homo sapiens), sequence (P11166 whole entry): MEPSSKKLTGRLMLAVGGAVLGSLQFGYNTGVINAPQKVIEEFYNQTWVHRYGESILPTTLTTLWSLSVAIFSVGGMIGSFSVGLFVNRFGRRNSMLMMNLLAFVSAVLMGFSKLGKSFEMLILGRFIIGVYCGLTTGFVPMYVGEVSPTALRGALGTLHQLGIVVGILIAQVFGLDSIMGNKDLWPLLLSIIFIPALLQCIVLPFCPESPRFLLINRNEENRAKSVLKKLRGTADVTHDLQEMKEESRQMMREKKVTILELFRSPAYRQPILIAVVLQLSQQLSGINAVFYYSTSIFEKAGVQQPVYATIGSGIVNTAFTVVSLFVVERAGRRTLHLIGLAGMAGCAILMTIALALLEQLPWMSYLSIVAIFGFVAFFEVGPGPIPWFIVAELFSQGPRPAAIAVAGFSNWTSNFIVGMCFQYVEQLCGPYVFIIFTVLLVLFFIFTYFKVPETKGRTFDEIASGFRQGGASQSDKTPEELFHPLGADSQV
# [2] = molecular target: Hexose transporter 1 (Plasmodium falciparum) (UniProt O97467); experiment: ST_JUDE_LEISH: Cytotoxicity at 2uM final concentration against transgenic Leishmania Mexicana promastigotes LmPfHT that are glucose transport deficient and complemented with the Plasmodium falciparum hexose transporter. Activity is measured by DNA content using SYBR green in vitro
# [3] = molecular target: Glucose transporter (Leishmania mexicana) (UniProt O61059); experiment: ST_JUDE_LEISH: Cytotoxicity at 2uM final concentration against transgenic Leishmania Mexicana promastigotes LmGT2 that are glucose transport deficient and complemented with the L. Mexicana glucose transporter 2. Activity is measured by DNA content using SYBR green in vitro
Compound,inhibition [1],inhibition [2],inhibition [3]
CCN1CCC(N2CCC(C(=O)Nc3cccc(-c4cccc(Cl)c4)c3)CC2)CC1,0.8%,-1.24%,2.7%
COc1ccc2nc3cc(Cl)ccc3c(NCCCCN3CCNCC3)c2c1,6.28%,6.49%,3.51%
CCN(CC)CCN(Cc1ccc(-c2ccc(C(F)(F)F)cc2)cc1)C(=O)Cn1c(CCc2ccccc2F)nc(=O)c2ccccc21,3.8%,3.39%,2.3%
O=C(Nc1cccc(-c2cccc(-c3nc4cc(F)ccc4[nH]3)c2)c1)c1ccncc1,0.54%,0.29%,0.2%
Cc1nc(C)c(-c2ccc(C(=O)c3ccccc3)cc2)c(O)c1Br,5.44%,5.49%,5.35%
Fc1ccc2[nH]c(-c3cccc(-c4cccc(CNCC5CCCO5)c4)c3)nc2c1 (stereo not given),-0.33%,-0.14%,-1.55%
c1ccc(Cn2nnnc2-c2cccc(Nc3ccnc4cc(-c5nccs5)ccc34)c2)cc1,1.8%,2.17%,1.96%
O=C(Nc1ccc(Cl)cc1)c1cccc(S(=O)(=O)NC2CCN(CC3CCCCC3)CC2)c1,0.8%,1.68%,3.31%
O=C(Nc1ccc(-c2nc3ccccc3[nH]2)cc1)c1ccc(S(=O)(=O)N2CCCCCC2)cc1,1.06%,2.45%,1.91%
O=C(C1CCCCC1)N1CCOC(CCN2CCC(c3ccccc3)CC2)(c2ccc(Cl)c(Cl)c2)C1 (stereo not given),15.2%,16.1%,13.5%
CC(=O)Nc1nc(C(=O)Nc2cccc(-c3cccc(-c4nc5ccccc5[nH]4)c3)c2)cs1,12%,15.6%,6.57%
O=C(Nc1ccnc(N2CC3CC2CN3Cc2cccc(O)c2)c1)c1ccc(F)cc1 (stereo not given),0.07%,-1.27%,1.75%
COc1ccc(N2CCN(CCCC/C=C/c3ccc(NC(=O)c4cc(Cl)cc(Cl)c4)cc3)CC2)c(OC)c1,2.58%,1.17%,0.93%
COc1ccc2nccc(N3CCN(CCNCc4ccc5c(n4)NC(=O)CS5)CC3)c2n1,0.43%,1.14%,0.07%
FC(F)(F)c1ccc2[nH]c(-c3ccc(-c4ccc(CNCc5cnn(-c6ccccc6)n5)cc4)cc3)nc2c1,2.68%,0.52%,0.17%
COc1ccc(C2(CNCC(O)c3cccc([N+](=O)[O-])c3)CCCCC2)cc1OC (stereo not given),1.34%,2.95%,0.33%
O=C(Nc1ccc(Cl)c(-c2nc3ccccc3[nH]2)c1)c1ccc(-c2ccc(Cl)cc2)o1,2.63%,4.17%,1.89%
Cc1sc(N2CCCCC2)nc1C(=O)Nc1ccc(F)cc1C(F)(F)F,3.13%,-1.54%,0.73%
COc1cc(-c2cc3cc(Cl)c(Cl)cc3[nH]2)ccc1C(=O)NCCC1CCCN1C (stereo not given),-0.78%,-0.94%,-1.26%
C[C@H](NC(=O)c1cc(-c2ccc(C(C)(C)C)cc2)no1)C(=O)O.C[C@H](NC(=O)c1conc1-c1ccc(C(C)(C)C)cc1)C(=O)O,-0.02%,0.23%,1.58%
CCc1nc(N)nc(N)c1-c1ccc(F)cc1,6.27%,4.73%,5.14%
CCN(CC)CCN(Cc1ccc(-c2ccc(C(F)(F)F)cc2)cc1)C(=O)Cn1c(SCc2ccc(F)cc2)nc(=O)c2ccccc21,4.02%,1.11%,1.8%
CN(C)C(=O)CCCn1c(CNCCCNc2cc(=O)c3ccccc3[nH]2)cc2c(Cl)cc(Cl)cc21,0.57%,2.54%,2%
O=C(Nc1ccccc1Cc1ccccc1)c1ccccc1C(F)(F)F,6.25%,1.68%,2.61%

Compound,inhibition [1],inhibition [2],inhibition [3]
Cc1cc(N2Cc3ccccc3C2)nc(Nc2ccc(S(=O)(=O)N3CCOCC3)cc2)n1,1.54%,2%,1.21%
CC(=O)Nc1ccc(C(=O)Nc2cccc(-c3cccc(-c4nc5cccc(C)c5[nH]4)c3)c2)cn1,4.29%,3.64%,1.41%
Oc1c(CN2CCC(Cc3ccccc3)CC2)cc(Cl)c2cccnc12,13.5%,14%,9.31%
Cc1ccc(-c2nc(Nc3ccncc3)c3ccccc3n2)s1,5.34%,3.16%,0.88%
O=C(Nc1cccc(-c2cccc(CN3CCCC3)c2)c1)c1ccc(Cl)cc1,1.55%,1.32%,3.94%
Oc1ccc(CCCNc2nc(NCc3cccc4ccccc34)nc(N3CCNCC3)n2)cc1,-1.06%,0.53%,0.63%
c1ccc(Oc2ccc(Nc3ccnc4ccc(-c5ccccn5)cc34)cc2)cc1,2.62%,4.16%,3.02%
CCc1ccc(CN(CCCOc2cccc(CC(=O)NCc3c[nH]cn3)c2)Cc2ccc(-n3ccnc3)cc2)cc1,2.55%,2.84%,3.08%
CN(C)c1ccc(C=C2SC(=N)N(c3nccs3)C2=O)cc1,3.25%,5.28%,4.86%
CC1(C)CCC(C)(C)c2c1ccc(C1CCN(CCCCNC(=O)c3ccc(-c4ccc(C#N)cc4)cc3)CC1)c2OCC(N)=O,3.73%,4.26%,4.33%
COc1ccc(-c2cccc(NC(=O)c3ccc(C#N)cc3)c2)cc1CNC(C)C,8.59%,6.99%,8.32%
O=C(Nc1ccc(-c2ccccc2)cc1)Nc1cccc(OCCN2CCCC2)c1,7.09%,4.18%,4%
C[C@@H](Nc1nc(NCc2ccccc2)c2sccc2n1)c1ccccc1,24%,22.3%,8.39%
Cc1cccc2nc(-c3cccc(-c4ccc(CNCc5cnn(-c6ccccc6)n5)cc4)c3)[nH]c12,0.18%,2.02%,0.22%
CCOC(=O)c1cn(CC)c2cc(F)c(OC3CC4CCC3(C)C4(C)C)cc2c1=O (stereo not given),-1.86%,-1.79%,-3.18%
N#Cc1cccc(NC(=O)Nc2ccc(CC(=O)N3CCc4cc(Cl)c(N5CCN(C/C=C/c6ccccc6)CC5)cc43)cc2)c1,2.33%,4.39%,2.7%
CNCCNCc1cccc(-c2ccc(-c3nc4ccccc4[nH]3)cc2)c1,-1.56%,0.67%,-0.51%
Cc1cccc2nc(-c3ccc(-c4ccc(NC(=O)Nc5ccc(Cl)c(Cl)c5)cc4)s3)[nH]c12,1.5%,1.27%,-6.86%
Cc1ccc2[nH]c(-c3cc(-c4cccc(CCN5CCOCC5)c4)cnc3N)nc2c1,4.66%,5.93%,1.19%
O=C(/C=C/c1ccc(Cl)c(Cl)c1)NCCCCCN1CCC(c2c[nH]c3c(-c4ccccc4)cccc23)CC1,0.48%,4.3%,3.07%
CN1CCCC1CCOc1ccc2c(c1)N(C(=O)Nc1cc(Br)cc(C(F)(F)F)c1)CC2 (stereo not given),-1.82%,-2.4%,-2.02%
N#Cc1c(N)nc(SCC(=O)Nc2cc(C(F)(F)F)ccc2Cl)c(C#N)c1-c1cccs1,1.06%,0.77%,0.5%
O=C(Nc1ccc2c(c1)CCN(C1CCC1)CC2)c1ccc(-c2cn3ccccc3n2)cc1,3.01%,1.01%,3.48%
Clc1ccc2nc(-c3cccnc3)[nH]c2c1,6.05%,8.47%,6.56%

Compound,inhibition [1],inhibition [2],inhibition [3]
CC(C)CCNC(=N)c1ccc(OCCCCCOc2ccc(C(=N)NCCC(C)C)cc2)cc1,12.4%,12.5%,8.15%
O=C(Nc1ccc(C(=O)N2CCN(CCN3CCN(c4cccc(C(F)(F)F)c4)CC3)CC2)cc1)c1cc(Cl)cc(Cl)c1,3.84%,0.79%,2.52%
O=C(/C=C/c1ccc(Cl)c(Cl)c1)NCCCCCN1CCC(c2n[nH]c(-c3ccccc3)c2Br)CC1,1.29%,-2.38%,0.22%
COc1ccc(/C=C/C(=O)N2CCc3cc4nccc(N5CCN6CCC[C@H]6C5)c4cc32)cc1,3.43%,4.78%,4.53%
CC(C)=CCN1CCC(C(=O)Nc2ccc(-c3nc4ccccc4[nH]3)cc2)CC1,5.64%,5.1%,6.97%
Cc1ccc(CN2CCCCC(NC(=O)c3cc4ccccc4s3)C2)cc1 (stereo not given),0.16%,0.49%,-8.68%
CC(C)(C)c1ccc(C(=O)Nc2cccc(Nc3c(C(=O)NCc4cccc(C(F)(F)F)c4)cnc4c(O)cccc34)c2)cc1,10.1%,8.9%,9.37%
COc1ccc2nccc([C@@H](O)CN3CCC(NC(=O)/C=C/c4ccc5[nH]c(=O)ccc5c4)CC3)c2c1,2.93%,1.78%,2.05%
CC(=O)Nc1sc(C)c(C)c1CN1CCc2ccccc2C1,-0.17%,0.49%,-1.3%
O=C(NC1CC1)c1ccc(N2CCOc3ccc(Cl)cc32)s1,2.19%,1%,1.54%
COc1cc(C)ccc1S(=O)(=O)N1CCCCC(c2ccc(C(F)(F)F)cc2)=N1,10.8%,11.2%,10.3%
CC(C)(C)c1ccc2[nH]c(-c3ccc(C(=O)NCCCc4ccccc4)cc3)nc2c1,2.42%,2.97%,-0.47%
Cc1ccc(-c2nc3cc(NC(=O)c4ccc([N+](=O)[O-])o4)ccc3o2)cc1Cl,77%,85.3%,68.1%
CCCCN(C(=O)c1ccccc1C)c1nnc(-c2ccccc2C)s1,2.08%,1.53%,-0.2%
COc1cc2nc(N[C@@H](CO)c3ccccc3)nc(NCc3ccccc3)c2cc1OC,1.12%,2.17%,1.61%
Cc1noc(-c2ccc(O)cc2O)c1-c1ccc2c(c1)OCCCO2,0.11%,0.09%,0.22%
COc1ccc2ncc(F)c(CCN3CC(O)C(CNCc4ccc5oc(=O)ccc5c4)C3)c2n1 (stereo not given),8.17%,6.29%,5.19%
O=C(N/N=C/c1nc2ccccc2[nH]1)c1cccc([N+](=O)[O-])c1,2.46%,1%,0.25%
CC(C)(C)N1CCC(N(Cc2ccc(-c3ccc(C(F)(F)F)cc3)cc2)C(=O)Cn2c(CCc3cccc(F)c3F)cc(=O)c3cccnc32)CC1,-0.12%,-1.34%,-1.6%
CN(C)CCOc1ccc(-c2cc(-c3ccncc3)c(-c3ccc(Cl)c(O)c3)o2)cc1,1.31%,1.64%,0.33%
COc1ccc2nccc([C@@H](O)CN3CCC(NCc4ccc5nnsc5c4)CC3)c2c1,-1.03%,0.44%,-0.67%
CCN(CCCN1CCCCC1)c1cc(C)nc(Nc2ccc(C)c(Br)c2)n1,4.08%,6.82%,7.62%
